GCN5L2 inh = inhibitors of human GCN5L2 histone acetyltransferase; Potency, µM (series often up to 58.9 µM), usual class: inhibitors; GCN5L2 HAT assay, ThioGlo1 CoA-SH fluorescence; hit rate 0.21% among 390,000; Q92830
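Fluorescence readout, Ex340nm/Em540nm: ThioGlo1 (50uM final) reacts with free CoA thiol released as 20nM GCN5L2 acetylates H3(1-25) peptide (75uM) using acetyl-CoA (70uM). Compound and enzyme sat 15 min beforehand; 20 min room-temperature reaction.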
Sfp PPTase inh = inhibitors of Bacillus subtilis Sfp phosphopantetheinyl transferase; Biochemical Sfp PPTase activity, qHTS; Potency, µM, usual class: inhibitors; hit rate 3.5% among 310,000; AID 1490;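 note: the enzyme is Sfp with the accession as filed and its product quenches rhodamine fluorescence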
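Reaction rates are the 30-min fluorescence difference (ex 525, em 598 nm) in wells containing 15 nM Sfp, 5 uM rhodamine-CoA and 12.5 uM BHQ-2-YbbR at pH 7.6 with 10 mM MgCl2.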
VDR inhibitor = blocks the human vitamin D receptor; P11473; VDR-SRC2-3 peptide fluorescence polarization, 2 h; Potency, µM, hits mostly inhibitors; hit rate 0.93% among 400,000; AID 504847
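After 23 nl compound addition and a short centrifugation, plates sat for 2 hours at ambient temperature; polarization of fluorescence then indicated loss of VDR binding to peptide SRC2-3.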
GLS inh = glutaminase GLS (human) inhibition; O94925; GLS enzymatic activity, qHTS titration; Potency, µM (highest dose often 45.5 µM), usual class: inhibitors; hit rate 0.21% among 410,000
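Two-point fluorescence kinetic (t0, 30 min RT) for hKGA; glutamate detected via glutamate oxidase–HRP–Amplex Red. Substrate: 1 mM L-glutamine solution; buffer 45 mM KH2PO4, pH 8.2.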
TrxR1 substrate = substrates of rat thioredoxin reductase 1 | O89049 | purified TrxR1 substrate turnover, NADPH consumption readout | Potency, µM (series often up to 114 µM) | hit rate 0.01% among 390,000; note: nearly all actives have a fitted effect of over 50% in size
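Rat TrxR1, dispensed at 90 nM, was prereduced with 400 uM NADPH (final) for 5 min at ~22 deg C, then incubated with compound 15 min before 400 uM selenite. A first-read NADPH fluorescence drop versus no-compound background flagged substrates.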
rTrxR1 inhibitor = rat TrxR1 inhibition; O89049; recombinant rTrxR1, NADPH fluorescence consumption, selenite substrate; Potency, µM (doses to about 114 µM), usual class: inhibitors; hit rate 1% among 390,000; AID 588453; note: nearly all actives have a fitted effect of over 65% in size
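Rat TrxR1 (90 nM in the dispensed reagent) was pre-reduced with 400 uM NADPH for 5 min at room temperature, then incubated with compound for 15 min. After 400 uM selenite was added, NADPH fluorescence (Ex 340/Em 450 nm) was followed for 8 min.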
Hits are given with their value; – = inactive; ? = inconclusive; · = no result shown; ! = repeats disagree; [ ] = another dose, or the depositor's remark. Sampled rows, rich in hits. Any-hit rate of the full collection: about 3.8%. Calls come from the whole dose curve; as a rule, active = well fitted curve in the direction sought with a large enough effect; inconclusive = small, poorly fitted or top-dose-only effect, or another doubt; inactive = no such curve, though single readings can be large; an effect the other way counts as inactive or inconclusive.

SMILES	GCN5L2 inh	Sfp PPTase inh	VDR inhibitor	GLS inh	TrxR1 substrate	rTrxR1 inhibitor
CCCCCC(O)C1C(=O)OC(C)C(O)\C=C/C=C\C=C/C=C\C=C(\C)C(O)C(O)C(O)CC(O)CC(O)CC(O)CC(O)CC1O (configuration not stated)	–	–	–	28µM!	·	·
Cc1cc(/C=C2\C(=O)NC(=O)N(c3ccc(Cl)cc3)C2=O)c(C)n1-c1cccc(C(=O)O)c1	–	–	–	?	–	–
CCCCCCCCCCCCOCCOCCOCCOCCOCCOCCOCCOCCOCCO	–	71µM	–	–	·	·
c1ccc(N2CCCC3(CCNCC3)C2)nc1	–	–	50µM	·	·	·
O=C1CC(=O)N(c2ccc3c(c2)OCO3)C(=O)N1	–	–	–	–	–	–
C[N+](C)(C)CC#CCOC(=O)Nc1cccc(Cl)c1	–	–	50µM!	–	–	2.7µM
O=c1[nH]c2sccc2c2ccccc12	–	–	–	·	·	·
O=C1NC(=O)N(c2ccc3c(c2)OCO3)C(=O)/C1=C\c1ccsc1	–	35µM	?	–	–	?
O=C1NC(=O)N(c2ccccc2)C(=O)/C1=C/c1coc2ccc(O)cc2c1=O	–	50µM	50µM	–	–	22µM
O=c1[nH]c(=S)n(CCC2=CCCCC2)c(O)c1/C=N/Nc1ccccc1	–	?	?	–	–	–
O=C1CC(=O)N(Cc2ccccc2)C(=O)N1	·	·	?	–	–[11.4 µM]	–[11.4 µM]
CCOc1cc2c(cc1OCC)-n1cccc1C(c1cccc(F)c1)NC2 (configuration not stated)	–	–	–	–	–	–
C=C1C(=O)O[C@@H]2C[C@@H](C)[C@@H]3C=CC(=O)[C@@]3(C)[C@@H](O)[C@H]12	?	79µM	?	–	–	?
O=C1NC(=O)C(=Cc2cc([N+](=O)[O-])ccc2N2CCCCC2)C(=O)N1	–	–	–	–	–	–
CCOC(=O)c1c(-n2c(C)cc(C=C3C(=O)NC(=S)NC3=O)c2C)sc2c1CCCC2	–	18µM	?	?	–	22µM
CC1CCC2C(C)C(=O)OC3O[C@]4(C)CCC1[C@@]32OO4 (some centres not stated)	–	–	–	·	·	·
Cc1ccccc1C1=NCC(=O)N(CC(=O)NCc2ccco2)c2sc3c(c21)CCCC3	–	50µM	–	–	–	?
Cn1cccc1/C=C1/C(=O)NC(=O)N(C(C)(C)C)C1=O	–	–	–	–	–	–
Oc1ccc(/C=N/NP(=S)(c2ccccc2)c2ccccc2)c(O)c1O	–	40µM	–	·	–	?
Oc1ccccc1/C=N/NP(=S)(c1ccccc1)c1ccccc1	–	–	–	–	–	–
O=C1NC(=O)N(CCc2ccc(F)cc2)C(=O)/C1=C/c1ccco1	28µM	50µM	–	–	–	?
COc1ccc(C=C2C(=O)N(C)C(=O)N(C)C2=O)cc1COc1ccc(NC(C)=O)cc1	–	40µM	–	–	–	–[11.4 µM]
N#CC(C#N)=Cc1cccnc1	–	–	?	–	–	14µM
CC[C@@]1(O)C(=O)OCc2c1cc1n(c2=O)Cc2cc3c(O)cccc3nc2-1	?	?	–	·	·	·
CCN1C(=O)NC(=O)/C(=C/c2cc(C)n(-c3sc(C)c(C)c3C#N)c2C)C1=O	–	16µM	?	–	–	?
SMILES	GCN5L2 inh	Sfp PPTase inh	VDR inhibitor	GLS inh	TrxR1 substrate	rTrxR1 inhibitor
CCCCCCOC(=O)c1ccccc1N	–	–	–	–	–	–
Cc1c(N=Cc2c(O)n(CCc3ccccc3)c(=O)[nH]c2=O)c(=O)n(-c2ccccc2)n1C	–	–	–	–	–	–
O=C(O)c1cccc2c1NC(C(=O)O)C1CC(Sc3ccccc3[N+](=O)[O-])C(Cl)C21 (configuration not stated)	?	25µM	–	7.1µM	–	?
C#CCN(C)[C@@H](C)Cc1ccccc1	11µM	–	–	–	·	·
Cc1cc(/C=C/c2cccc3sc(C)[n+](CCCCI)c23)ccc1N(CCCl)CCCl	·	·	·	·	–	16µM
O=C1NC(=O)C2(CCN(c3ccccc3)CC2)C(=O)N1	·	·	–	–	–	–
CC1=C(O)C(=O)C=C2C1=CC=C1[C@]2(C)CC[C@@]2(C)C3C[C@](C)(C(=O)O)CC[C@@]3(C)CC[C@@]12C (some centres not stated)	13µM	–	3.5µM	·	·	·
CC(CCc1ccccc1)NCCC#N (configuration not stated)	–	–	–	–	–	–
COc1ccc(-n2nc(C(F)(F)F)cc2-c2ccc(Cl)cc2)cc1	·	–	·	·	·	–
C/C(=N\NC(=O)c1ccccc1)c1c(O)n(Cc2ccccc2)c(=O)[nH]c1=O	?	–	–	–	–	–
CCC1CN1P(=O)(Oc1ccc(Cl)cc1)N1CC1CC (configuration not stated)	·	·	–	–	–	–
COc1ccc(N2C(=O)CS(=O)C(c3ccccc3)C2=O)cc1 (configuration not stated)	–	1.6µM	35µM	–	–	50µM
O=C1NC(=O)N(c2ccc3c(c2)OCO3)C(=O)/C1=C\c1ccc(-c2ccccc2C(=O)O)o1	–	50µM	?	–	–	–
CC[C@@]1(O)C(=O)OCc2c1cc1n(c2=O)Cc2cc3c(NC(=O)CN)cccc3nc2-1	–	56µM	–	–	–	–
N#CC(C#N)=Cc1ccc(N2CCOCC2)cc1	–	–	–	–	–	71µM
C[C@@H]1C[C@H]2OC(=O)C3(CO3)[C@H]2[C@H](O)[C@]2(C)C(=O)C3OC3[C@@H]12 (some centres not stated)	–	–	·	·	·	·
Cc1cccc2c1=NC(=O)/C(=C/c1c(O)[nH]c(=O)[nH]c1=O)C=2	–	50µM	?	–	–	?
CC(=O)NCC(N)C(=O)c1ccc(C)cc1 (configuration not stated)	·	·	·	·	–	–
COc1ccccc1N1C(=O)NC(=O)/C(=C/c2ccc([N+](=O)[O-])s2)C1=O	–	22µM	45µM	–	–	?
Oc1cc2c(cc1O)[C@H]1c3ccccc3CN[C@@H]1CC2	–	32µM	·	·	–	–
N#CC(C#N)=Cc1ccc(O)cc1	?	22µM!	50µM	·	·	·
Cc1ccc(CC2C(=O)N(C)C(=O)N(C)C2=O)s1	–	35µM	?	–	–	?
COC(=O)C1=C(c2ccc(F)cc2OCc2ccccc2)C[C@@H]2CC[C@H]1N2C(=O)NCc1ccccc1Cl	–	·	–	–	–	–
c1cnc2c(c1)ncn2C1CCNCC1	–	·	–	–	–	–
O=P(Nc1ccccc1Cl)(c1ccccc1)c1nc2c(s1)CCCC2 (configuration not stated)	–	?	–	·	–	–
N#CC(C#N)=Cc1cc(O)c(O)c(O)c1	–	50µM	22µM	–	·	?

Screens (PubChem)
